PubChem BioAssay (NCI)
The panel holds about 83,000 compounds, 20% with a hit somewhere; the sample as a whole holds those more often.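 A percent growth of 40 corresponds to 60% growth inhibition; 0 means no net growth; -100 means all cells died. Active threshold: below 10.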 Activity calls are given as the source filed them.

Legend:
Assay in all cases: NCI-60 one-dose screen, 48 h (100 = growth as untreated, 0 = no growth, -100 = all killed)
Settings in all cases: 10 µM unless noted
SR leukemia = tested on: SR leukemia
RPMI-8226 leukemia = tested on: RPMI-8226 leukemia
OVCAR-8 ovarian = tested on: OVCAR-8 ovarian
OVCAR-5 ovarian = tested on: OVCAR-5 ovarian
OVCAR-4 ovarian = tested on: OVCAR-4 ovarian
SK-OV-3 ovarian = tested on: SK-OV-3 ovarian
IGROV1 ovarian = tested on: IGROV1 ovarian
OVCAR-3 ovarian = tested on: OVCAR-3 ovarian
HS 578T breast = tested on: HS 578T breast
NCI/ADR-RES ovarian = tested on: NCI/ADR-RES ovarian

Measured: growth

C/C(=N\O)c1ccc(Cl)cc1
inactive: SR leukemia 78.1% | RPMI-8226 leukemia 107% | OVCAR-8 ovarian 88.6% | OVCAR-5 ovarian 118% | OVCAR-4 ovarian 109% | SK-OV-3 ovarian 108% | IGROV1 ovarian 155% | OVCAR-3 ovarian 113% | HS 578T breast 90.4% | NCI/ADR-RES ovarian 108%

COc1ccc(\C=N/N=C(N)/C(N)=N\N=C/c2ccc(OC)cc2)cc1
inactive: SR leukemia 46.9% | RPMI-8226 leukemia 79.2% | OVCAR-8 ovarian 117% | OVCAR-5 ovarian 107% | OVCAR-4 ovarian 117% | SK-OV-3 ovarian 96.1% | IGROV1 ovarian 122% | OVCAR-3 ovarian 108% | HS 578T breast 87.3% | NCI/ADR-RES ovarian 107%

O=C(/C=C/c1cccc(Cl)c1)c1ccc(Nc2nc(Nc3ccc(F)cc3)nc(Nc3ccc(Cl)cc3)n2)cc1
inactive: SR leukemia 75.6% | OVCAR-8 ovarian 92.8% | OVCAR-5 ovarian 98% | OVCAR-4 ovarian 111% | SK-OV-3 ovarian 131% | IGROV1 ovarian 113% | OVCAR-3 ovarian 130% | HS 578T breast 110% | NCI/ADR-RES ovarian 100%
active: RPMI-8226 leukemia 5.94%

CNC(=O)c1[nH]cc(-c2ccc(OC)cc2)c1-c1cc(OC)c2c(c1OC)OCO2
inactive: SR leukemia 102% | RPMI-8226 leukemia 108% | OVCAR-8 ovarian 98.7% | OVCAR-5 ovarian 95.8% | OVCAR-4 ovarian 96.4% | SK-OV-3 ovarian 99.9% | IGROV1 ovarian 87.4% | OVCAR-3 ovarian 100% | HS 578T breast 115% | NCI/ADR-RES ovarian 95.8%

O=C(N/N=C/c1c(Cl)cccc1Cl)c1cccnc1Nc1cccc(C(F)(F)F)c1
inactive: SR leukemia 54.5% | OVCAR-8 ovarian 49.4% | OVCAR-5 ovarian 53.4% | OVCAR-4 ovarian 25.1% | SK-OV-3 ovarian 27% | IGROV1 ovarian 31.8% | OVCAR-3 ovarian 46.8% | HS 578T breast 112% | NCI/ADR-RES ovarian 31%
active: RPMI-8226 leukemia 3.23%

N#Cc1ccc2c(c1)C(=O)c1c-2n(CCCN)c(=O)c2cc([N+](=O)[O-])ccc12
inactive: OVCAR-5 ovarian 16.6%
active: SR leukemia -52% | RPMI-8226 leukemia -45.5% | OVCAR-8 ovarian -71.6% | OVCAR-4 ovarian -82% | SK-OV-3 ovarian -100% | IGROV1 ovarian -95.6% | OVCAR-3 ovarian -96.4% | HS 578T breast -77.7% | NCI/ADR-RES ovarian -36.3%

CCc1ccc(CCCC(=O)O)cc1
inactive: SR leukemia 96.2% | RPMI-8226 leukemia 103% | OVCAR-8 ovarian 107% | OVCAR-5 ovarian 98.3% | OVCAR-4 ovarian 104% | SK-OV-3 ovarian 100% | IGROV1 ovarian 105% | OVCAR-3 ovarian 108% | HS 578T breast 101% | NCI/ADR-RES ovarian 99.1%

CCCCCCCCCCCCCCCCOCCCOP(=O)(O)C1CCCN(O)C1=O (stereo not given)
active: SR leukemia 7.77% | IGROV1 ovarian -2.28% | NCI/ADR-RES ovarian 8.85%
inactive: RPMI-8226 leukemia 10.9% | OVCAR-8 ovarian 23.8% | OVCAR-5 ovarian 20% | OVCAR-4 ovarian 16.5% | SK-OV-3 ovarian 34.4% | OVCAR-3 ovarian 17.3% | HS 578T breast 83.1%

COCCOc1cc2ncnc(N3CCN(c4cc(S(C)(=O)=O)c(C)cc4Cl)CC3)c2cc1OCCOC
inactive: SR leukemia 77% | RPMI-8226 leukemia 76% | OVCAR-8 ovarian 83.2% | OVCAR-5 ovarian 109% | OVCAR-4 ovarian 103% | SK-OV-3 ovarian 105% | IGROV1 ovarian 98% | OVCAR-3 ovarian 96.1% | HS 578T breast 90.6% | NCI/ADR-RES ovarian 83.2%

Cc1ccc(C2=Nc3c(N)ncnc3NC(c3cccc(Nc4ccnc5cc(C(F)(F)F)ccc45)c3)C2)cc1 (stereo not given)
inactive: OVCAR-8 ovarian 48.5% | OVCAR-5 ovarian 75.2% | OVCAR-4 ovarian 45.6% | SK-OV-3 ovarian 46.7% | IGROV1 ovarian 44.7% | OVCAR-3 ovarian 39.2% | HS 578T breast 43.3% | NCI/ADR-RES ovarian 17.4%
active: SR leukemia -19.3% | RPMI-8226 leukemia -26.6%

Cn1cc(-c2csc(-c3c[nH]c4ccc(Br)cc34)n2)c2ccnc(Cl)c21
inactive: SR leukemia 31.6% | RPMI-8226 leukemia 51.4% | OVCAR-8 ovarian 63.8% | OVCAR-5 ovarian 114% | OVCAR-4 ovarian 53.6% | SK-OV-3 ovarian 78.1% | IGROV1 ovarian 65.9% | OVCAR-3 ovarian 77.4% | HS 578T breast 68.7% | NCI/ADR-RES ovarian 65.6%

COCCn1cc(-c2nc(-c3cc4cccnc4[nH]3)cs2)c2cc(OC)ccc21
inactive: RPMI-8226 leukemia 27.1% | OVCAR-8 ovarian 25.3% | OVCAR-5 ovarian 26.3% | OVCAR-4 ovarian 15.6% | SK-OV-3 ovarian 21% | IGROV1 ovarian 24.5% | OVCAR-3 ovarian 27.6% | NCI/ADR-RES ovarian 28.5%
active: SR leukemia 2.96% | HS 578T breast -4.1%

CN(C)c1ccc(C(=O)OCCCCCCl)cc1
inactive: SR leukemia 89.4% | RPMI-8226 leukemia 106% | OVCAR-8 ovarian 106% | OVCAR-5 ovarian 75.6% | OVCAR-4 ovarian 95.4% | SK-OV-3 ovarian 102% | IGROV1 ovarian 101% | OVCAR-3 ovarian 95.4% | HS 578T breast 103% | NCI/ADR-RES ovarian 97.6%

Cn1cc(-c2ccc3nc(-c4ccc(CC(=O)ONc5cc(C(C)(C)C)on5)cc4)cnc3c2)cn1
inactive: SR leukemia 15.5% | RPMI-8226 leukemia 45.2% | OVCAR-8 ovarian 33.7% | OVCAR-5 ovarian 66.1% | OVCAR-4 ovarian 35.4% | IGROV1 ovarian 10.3% | OVCAR-3 ovarian 48% | HS 578T breast 31% | NCI/ADR-RES ovarian 33.2%
active: SK-OV-3 ovarian -17.1%

COC(=O)c1c(C)nc(C)c2c1C(=O)C(Br)=C(NCc1ccccc1)C2=O
inactive: SR leukemia 27% | RPMI-8226 leukemia 41.1% | OVCAR-5 ovarian 61.5% | SK-OV-3 ovarian 109% | IGROV1 ovarian 18% | HS 578T breast 76%
active: OVCAR-8 ovarian 4.6% | OVCAR-4 ovarian -57.3% | OVCAR-3 ovarian -12.7% | NCI/ADR-RES ovarian 3.37%

CCN1C(=O)N(CC)C2C1NN=c1s/c(=C\c3ccccc3F)c(=O)n12 (stereo not given)
inactive: RPMI-8226 leukemia 21.4% | OVCAR-5 ovarian 27.5% | OVCAR-4 ovarian 41.4% | SK-OV-3 ovarian 32.6% | IGROV1 ovarian 15.2% | HS 578T breast 13.2%
active: SR leukemia 8.64% | OVCAR-8 ovarian -1.12% | OVCAR-3 ovarian 0.255% | NCI/ADR-RES ovarian 6.01%

O=C(O)CCN1C(=O)/C(=C/C(Cl)=C/c2ccccc2)SC1=S
active: SR leukemia 6.86% | RPMI-8226 leukemia -8.3% | OVCAR-3 ovarian 2.92%
inactive: OVCAR-8 ovarian 22.8% | OVCAR-5 ovarian 57.8% | OVCAR-4 ovarian 28.7% | SK-OV-3 ovarian 94% | IGROV1 ovarian 22.6% | HS 578T breast 33.8% | NCI/ADR-RES ovarian 11.3%

CCCNC(=O)Nc1ccc2cc3ccc(NC(=O)NCCC)cc3nc2c1
inactive: SR leukemia 37.2% | RPMI-8226 leukemia 76.1% | OVCAR-8 ovarian 74.5% | OVCAR-5 ovarian 90.1% | OVCAR-4 ovarian 65.2% | SK-OV-3 ovarian 95.1% | IGROV1 ovarian 34.4% | OVCAR-3 ovarian 70.1% | HS 578T breast 48.4% | NCI/ADR-RES ovarian 96.9%

Cc1[nH]c(C(=O)Nc2ccccc2OC2CCNCC2)c(Cl)c1Cl
active: RPMI-8226 leukemia -45.2% | OVCAR-8 ovarian 1.61% | OVCAR-4 ovarian -72.8% | OVCAR-3 ovarian -77.7% | HS 578T breast -19.1%
inactive: SR leukemia 10.1% | OVCAR-5 ovarian 68.7% | SK-OV-3 ovarian 109% | IGROV1 ovarian 48.4% | NCI/ADR-RES ovarian 33.8%

CCOC(=O)c1csc(NC(=O)COc2ccc(/C=C3\Oc4ccccc4C3=O)cc2)n1
active: IGROV1 ovarian 6.55%
inactive: SR leukemia 37.9% | RPMI-8226 leukemia 79.5% | OVCAR-8 ovarian 84.7% | OVCAR-5 ovarian 92.1% | OVCAR-4 ovarian 81.6% | SK-OV-3 ovarian 138% | OVCAR-3 ovarian 93.2% | HS 578T breast 91.1% | NCI/ADR-RES ovarian 85.4%

COC(CC(F)F)c1cn(S(=O)(=O)c2ccc(C)cc2)c2ccccc12 (stereo not given)
inactive: SR leukemia 12.2% | RPMI-8226 leukemia 32.1% | OVCAR-8 ovarian 58.5% | OVCAR-5 ovarian 33.3% | OVCAR-4 ovarian 65.5% | SK-OV-3 ovarian 18.1% | IGROV1 ovarian 35.8% | HS 578T breast 32.5% | NCI/ADR-RES ovarian 36.3%
active: OVCAR-3 ovarian 7.08%

COc1ccc(C2=C(Br)C(=O)c3nc(C)ccc3C2=O)cc1
inactive: SR leukemia 17.3% | RPMI-8226 leukemia 72.5% | OVCAR-8 ovarian 88.8% | OVCAR-5 ovarian 109% | OVCAR-4 ovarian 87.9% | SK-OV-3 ovarian 85.1% | IGROV1 ovarian 87.5% | OVCAR-3 ovarian 40% | HS 578T breast 90.8% | NCI/ADR-RES ovarian 97.4%

CCc1ccccc1-n1c(-c2ccc(OC)cc2)cc(-c2ccc(OC)cc2)c(C#N)c1=O
inactive: SR leukemia 98.4% | RPMI-8226 leukemia 105% | OVCAR-8 ovarian 41.7% | OVCAR-5 ovarian 92.7% | OVCAR-4 ovarian 85.9% | SK-OV-3 ovarian 54% | IGROV1 ovarian 85.5% | OVCAR-3 ovarian 82.2% | HS 578T breast 17.9% | NCI/ADR-RES ovarian 72.4%

COC(=O)[C@]12CCC(C)(C)C[C@H]1[C@H]1/C(=N/OCCc3nn[nH]n3)C[C@@H]3[C@@]4(C)CC[C@H](OC(C)=O)C(C)(C)[C@@H]4CC[C@@]3(C)[C@]1(C)CC2
inactive: SR leukemia 31.8% | RPMI-8226 leukemia 22.6% | OVCAR-8 ovarian 29.7% | OVCAR-5 ovarian 74.4% | OVCAR-4 ovarian 25.3% | SK-OV-3 ovarian 58.7% | IGROV1 ovarian 30.9% | OVCAR-3 ovarian 31.8% | HS 578T breast 48.3% | NCI/ADR-RES ovarian 30.1%

COc1ccc(CN2c3ccccc3Sc3ccccc32)cc1F
active: OVCAR-3 ovarian -5.46% | NCI/ADR-RES ovarian 2.82%
inactive: SR leukemia 16.9% | RPMI-8226 leukemia 21.2% | OVCAR-8 ovarian 23.7% | OVCAR-5 ovarian 43.1% | OVCAR-4 ovarian 49.2% | SK-OV-3 ovarian 16.8% | IGROV1 ovarian 35.5% | HS 578T breast 16.9%
